Bioassay records (PubChem BioAssay)
Avidin bead fluor: compound fluoresces at 488/530 nm on avidin beads; AID 1775; compound fluorescence 488/530 nm, flow cytometry; stronger effect = higher value; 220,000 tested, 0.38% active; fluorescence (KMESF) at 10 µM; in the data active = fluorescence above about 47
RGS7-Gao reg: human RGS7-Galphao interaction regulation | P09471 | Multiplexed bead flow cytometry, RGS7-Galphao binding; actives lie on both sides | binding response (% of control), % at 10 µM | 220,000 tested, 0.35% active; in the data active = binding response below about 49% or above about 150%; inconclusive = no clear call, values can overlap the other calls; inactive = in between;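 note: fluorescent Galphao held in activated GDP-AlF4 state binding bead-coupled RGS7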
Target sequence (P09471 whole entry, looked up): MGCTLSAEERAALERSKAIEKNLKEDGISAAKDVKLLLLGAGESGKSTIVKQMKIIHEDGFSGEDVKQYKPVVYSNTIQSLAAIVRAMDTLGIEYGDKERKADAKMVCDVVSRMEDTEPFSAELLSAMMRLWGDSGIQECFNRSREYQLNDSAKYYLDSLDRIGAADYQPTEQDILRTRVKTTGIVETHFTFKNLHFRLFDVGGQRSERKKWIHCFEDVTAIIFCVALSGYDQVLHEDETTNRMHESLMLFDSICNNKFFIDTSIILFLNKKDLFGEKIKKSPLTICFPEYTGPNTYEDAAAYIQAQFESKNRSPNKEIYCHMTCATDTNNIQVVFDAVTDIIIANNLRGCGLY
RGS8-Gao reg: human RGS8-Galphao interaction regulation. response (percent of control binding), % at 10 µM. 220,000 tested, 0.34% active. multiplexed bead flow cytometry, RGS8-Galphao binding; actives lie on both sides. AID 1423; in the data active = response below about 60% or above about 140%; inactive = in between;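 note: Galphao activated as the GDP aluminium fluoride complex binding bead-coupled RGS8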
GSH bead fluor: GSH bead compound fluorescence profile. GSH beads flow cytometry, compound fluorescence 488/530 nm; stronger effect = higher value. 190,000 tested, 0.25% active. fluorescence (KMESF) at 10 µM; in the data active = fluorescence above about 89;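 note: glutathione beads carrying GST-tagged Bcl family fusion proteins plus one bare bead set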
RGS16-Gao: regulators of human RGS16-Galphao interaction | bead-based flow cytometry RGS16-Galphao binding, fluorescence; actives lie on both sides | binding response (% of control), % at 10 µM | 220,000 tested, 0.38% active;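 note: Galphao activated by GDP with aluminum fluoride before binding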
RGS4-Gao reg: modulates binding of RGS4 to human Galphao | Multiplexed bead flow cytometry; actives lie on both sides | P09471 | binding response (% of control), % at 10 µM | 220,000 tested, 0.33% active; in the data active = binding response below about 49% or above about 150%; inactive = in between;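 note: fluorescent Galphao activated with aluminum fluoride binding bead-coupled RGS4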
RGS4-Gao HTS: RGS4-Galphao interaction regulator (human); shares compounds with RGS16-Gao; multiplexed bead flow cytometry, RGS–Galpha-o binding; RGS4–Galpha-o binding response, % at 10 µM; 1,600 tested, 99% active; AID 1504;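 note: fluorescently labeled Galpha-o bound to GDP with aluminium fluoride binding biotinylated RGS beads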
Avidin counter: interferes with biotinylated probe binding to avidin beads; shares compounds with RGS16-Gao; streptavidin beads, fluorescein-biotin binding, flow cytometry; inhibition, % at 10 µM; 1,700 tested, under 10 active; AID 1783;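 active = inhibition above 50%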;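 note: median green fluorescence of gated singlet beads compared with DMSO control wells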
RGS8-Gao single: RGS8-Galphao interaction regulation, single point confirmation; binding response (% of control), % at 10 µM; shares compounds with RGS16-Gao; bead-based flow cytometry RGS8-Galphao binding, fluorescence; actives lie on both sides; 1,700 tested, 3% active; in the data active = binding response below about 72% or above about 130%; inactive = in between;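 note: Galphao activated as GDP AlF4 complex before binding bead RGS8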
RGS7-Gao single: RGS7-Galphao interaction regulation, single point confirmation. shares compounds with RGS16-Gao. bead-based flow cytometry RGS7-Galphao binding; actives lie on both sides. response (percent of control binding), % at 10 µM. 1,700 tested, 7.8% active; in the data active = response below about 75% or above about 130%; inactive = in between;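 note: fluorescent Galphao activated with GDP and aluminum fluoride binding bead-coupled RGS7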
RGS16-Gao conf: confirmation of regulators of human RGS16-Galphao interaction; shares compounds with RGS16-Gao; bead-based flow cytometry, RGS16-Galphao binding; actives lie on both sides; response (% of control binding), % at 10 µM; 1,700 tested, 4% active; in the data active = response below about 74% or above about 130%; inactive = in between;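 note: Galphao activated as the GDP aluminium fluoride complex binding bead-coupled RGS16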
RGS4-Gao confirm: RGS4-Galphao interaction regulation, single point confirmation | 1,700 tested, 4% active | shares compounds with RGS16-Gao | binding response (% of control), % at 10 µM | RGS4-Galphao binding, multiplexed bead flow cytometry; actives lie on both sides; in the data active = binding response below about 74% or above about 130%; inactive = in between
RGS19-Gao single: RGS19-Galphao interaction regulation, single point confirmation; response (percent of control binding), % at 10 µM; shares compounds with RGS16-Gao; 1,700 tested, 5% active; bead-based flow cytometry RGS19-Galphao binding; actives lie on both sides; in the data active = response below about 50% or above about 160%; inactive = in between
Target sequence (P09471 whole entry, looked up): as above
Target sequence (P49795 whole entry, looked up): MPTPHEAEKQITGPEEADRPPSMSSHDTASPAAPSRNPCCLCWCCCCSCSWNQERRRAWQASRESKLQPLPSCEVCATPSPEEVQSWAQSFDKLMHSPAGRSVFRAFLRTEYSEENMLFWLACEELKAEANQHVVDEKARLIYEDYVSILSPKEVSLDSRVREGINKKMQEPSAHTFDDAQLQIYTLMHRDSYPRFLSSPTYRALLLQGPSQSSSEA
Each line names hits and unclear results; the compound was inactive in the other large screens (follow-up assays come after a bar, where shown); [ ] = dose if it differs, or a comment. Hits are enriched below; roughly 1.2% of the tested compounds scored in any of these assays. Unless noted, the rule behind the calls is not given here.

CC(=O)c1cccc(NS(=O)(=O)c2ccc(N/C=C\C(=O)c3ccc(C)cc3)cc2)c1	RGS7-Gao reg 264[activator] | RGS4-Gao HTS 138
CCC(OC(=O)c1cc2sccc2n1C)C(=O)NCC1CCCO1 (stereo not drawn)	Avidin bead fluor 47, RGS7-Gao reg 161.1[activator], RGS16-Gao 203.3[activator], RGS4-Gao reg 190.0[activator] | Avidin counter inactive | RGS8-Gao single inactive | RGS7-Gao single inactive | RGS16-Gao conf inactive | RGS4-Gao confirm inactive | RGS19-Gao single inactive
Cn1nc(C(F)(F)F)c(-c2ccccc2)c1NC(=O)c1ccco1	RGS7-Gao reg inconclusive (no result: GSH bead fluor)
COC(=O)c1ccccc1NC(=O)/C=C/C(=O)O	RGS16-Gao 34 | RGS4-Gao HTS 87 | Avidin counter inactive | RGS8-Gao single inactive | RGS7-Gao single inactive | RGS16-Gao conf inactive | RGS4-Gao confirm inactive | RGS19-Gao single inactive
Cc1ccc(Nc2nnc(-c3ccccc3N)o2)cc1C	RGS7-Gao reg inconclusive (no result: GSH bead fluor)
Cc1ccc(/C=N/n2c(-c3ccncc3)n[nH]c2=S)cc1	RGS8-Gao reg 51 | RGS4-Gao HTS 63 | Avidin counter inactive | RGS8-Gao single inactive | RGS7-Gao single inactive | RGS16-Gao conf inactive | RGS4-Gao confirm inactive | RGS19-Gao single inactive
O=C(N[C@@H](Cc1ccc(O)cc1)C(=O)O)c1ccc(C(F)(F)F)cc1	RGS7-Gao reg 152[activator] | RGS4-Gao HTS 138 | Avidin counter inactive | RGS8-Gao single inactive | RGS7-Gao single inactive | RGS16-Gao conf inactive | RGS4-Gao confirm inactive | RGS19-Gao single inactive
Cc1ccc(OCc2nc(-c3cccs3)no2)c([N+](=O)[O-])c1	none
COc1ccccc1/C=C\C=N\n1c(-c2ccc(Cl)cc2)n[nH]c1=S	RGS8-Gao reg 57.6, RGS16-Gao 7.8 | RGS4-Gao HTS 88.2 | Avidin counter inactive | RGS8-Gao single inactive | RGS7-Gao single 75.1 | RGS16-Gao conf inactive | RGS4-Gao confirm inactive | RGS19-Gao single inactive
CCOC(=O)CN1C(=O)S/C(=C/c2ccc3c(c2)n(C)c(=O)n3C)C1=O	RGS16-Gao 23 | RGS4-Gao HTS 85 | Avidin counter inactive | RGS8-Gao single inactive | RGS7-Gao single inactive | RGS16-Gao conf inactive | RGS4-Gao confirm inactive | RGS19-Gao single inactive
CCN1/C(=C/C=C/C=C/c2sc3ccccc3[n+]2CC)Sc2ccccc21	RGS4-Gao reg 31 (no result: Avidin bead fluor) | Avidin counter inactive | RGS8-Gao single 63 | RGS7-Gao single inactive | RGS16-Gao conf 58 | RGS4-Gao confirm -8.0
Cc1cccc(C)c1-n1cccc1/C=C1/C(=N)N2C(=NC1=O)SN=C2S(C)(=O)=O	none
CCO[C@@H]1OC(C(=O)NCc2ccccc2)=C[C@H](c2ccc(C(F)(F)F)cc2)[C@H]1CCCO	none
Cc1c(C(=O)OC(C)C)[nH]c2c1C(=O)CC(C)(C)C2	none
N#CC(C#N)=C1C=C2C=C(N3CCCCC3)CCC2CC1 (stereo not drawn)	Avidin bead fluor 84, RGS7-Gao reg 186[activator], GSH bead fluor 99, RGS4-Gao reg 161[activator] | Avidin counter inactive | RGS8-Gao single inactive | RGS7-Gao single 137[activator] | RGS16-Gao conf inactive | RGS4-Gao confirm inactive | RGS19-Gao single 190[activator]
CCCc1cc(N2CCCC(C(=O)NCc3ccc4c(c3)OCO4)C2)n2ncnc2n1 (stereo not drawn)	none (no result: Avidin bead fluor, RGS7-Gao reg, RGS16-Gao, RGS4-Gao reg) | Avidin counter inactive | RGS8-Gao single inactive | RGS7-Gao single inactive | RGS16-Gao conf inactive | RGS4-Gao confirm inactive | RGS19-Gao single inactive
O=C(N/N=C/c1cc([N+](=O)[O-])ccc1Cl)c1cc(-c2ccccc2)nc2ccccc12	RGS7-Gao reg inconclusive (no result: GSH bead fluor)
COc1ccc(NC(=O)CC(=O)Nc2ccc(OC)cc2OC)c(OC)c1	Avidin bead fluor 79, RGS7-Gao reg 173.5[activator] | RGS4-Gao HTS 114.0 | Avidin counter inactive | RGS8-Gao single inactive | RGS7-Gao single inactive | RGS16-Gao conf inactive | RGS4-Gao confirm inactive | RGS19-Gao single inactive
Cc1ccccc1-n1c(-c2ccncc2)n[nH]c1=S	RGS16-Gao 18.2 | RGS4-Gao HTS 91.1 | Avidin counter inactive | RGS8-Gao single inactive | RGS7-Gao single inactive | RGS16-Gao conf inactive | RGS4-Gao confirm inactive | RGS19-Gao single inactive
COc1ccccc1N(Cc1cc(=O)[nH]c2ccccc12)C(=O)c1ccccc1	RGS7-Gao reg inconclusive (no result: GSH bead fluor)
FC(F)(F)c1cnc2c(-c3ccccc3)n[nH]c2c1	none
COc1ccc(C(=O)c2ccc(OC)c(Br)c2)cc1Br	RGS16-Gao 253.9[activator] | RGS4-Gao HTS 120.3 | Avidin counter inactive | RGS8-Gao single inactive | RGS7-Gao single inactive | RGS16-Gao conf inactive | RGS4-Gao confirm inactive | RGS19-Gao single inactive
Cc1ccc(NC(=O)COC(=O)C2CC(=O)N(Cc3ccccc3)C2)cc1S(=O)(=O)N(C)C (stereo not drawn)	RGS7-Gao reg inconclusive
CC(C)Cc1nnc(NC(=O)CSc2ccccn2)s1	none (no result: Avidin bead fluor, RGS7-Gao reg, RGS8-Gao reg, RGS16-Gao, RGS4-Gao reg) | Avidin counter inactive | RGS8-Gao single inactive | RGS7-Gao single inactive | RGS16-Gao conf inactive | RGS4-Gao confirm inactive | RGS19-Gao single inactive
CCc1nc(SCC(=O)NCCc2ccccc2)c2c(=O)n(C)c(=O)n(C)c2n1	RGS7-Gao reg inconclusive (no result: GSH bead fluor)
O=C(NCCSc1ccccc1)c1ccc(Br)cc1	none
COc1cccc(-c2cnc(NCc3cc(Cl)ccc3O)n2C)c1	Avidin bead fluor 55, RGS7-Gao reg 160[activator] | RGS4-Gao HTS 117
CCN(CC)C1=CC2=CC(=C(C#N)C#N)CCC2CC1 (stereo not drawn)	RGS4-Gao reg 165[activator] | Avidin counter inactive | RGS8-Gao single inactive | RGS7-Gao single 167[activator] | RGS16-Gao conf inactive | RGS4-Gao confirm 130[activator] | RGS19-Gao single 363[activator]
O=C(COc1ccc2c(c1)OCO2)NC12CC3CC(CC(C3)C1)C2	none
COCCCNC(=O)C1CCN(C(=O)c2cc3sccc3n2Cc2ccc(F)cc2)CC1	none
